How the values were obtained:
Test in all cases: protein binding microarray; high values mean tight binding
Details in all cases: dsDNA, one strand shown
RELARELA (p65 homodimer) = RELARELA (p65 homodimer) (Homo sapiens, UniProt Q04206 1-307)
p50p50 homodimer = p50p50 homodimer (Homo sapiens, UniProt P19838 7-356)
p52p52 homodimer = molecular target: T1, p52p52 homodimer (Homo sapiens, UniProt Q00653 4-332)
T1 sequence: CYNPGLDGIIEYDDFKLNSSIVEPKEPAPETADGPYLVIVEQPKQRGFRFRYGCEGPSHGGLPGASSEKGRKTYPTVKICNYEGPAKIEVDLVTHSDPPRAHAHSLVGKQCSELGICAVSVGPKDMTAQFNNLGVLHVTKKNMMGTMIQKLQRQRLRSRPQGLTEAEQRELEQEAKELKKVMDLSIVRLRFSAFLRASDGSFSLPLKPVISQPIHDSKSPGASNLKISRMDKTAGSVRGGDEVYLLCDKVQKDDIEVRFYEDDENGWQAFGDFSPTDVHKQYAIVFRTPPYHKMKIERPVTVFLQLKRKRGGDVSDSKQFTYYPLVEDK

[1] = molecular target: RELA (p65) subunit of heterodimer;p50 subunit (Homo sapiens;Homo sapiens, UniProt Q04206;P19838 1-307;7-356)
[2] = molecular target: RELA (p65) subunit of heterodimer;p52 subunit (Homo sapiens;Homo sapiens, UniProt Q04206;Q00653 1-307;4-332)
RELB subunit;p50 subunit = RELB subunit;p50 subunit (Homo sapiens;Homo sapiens, UniProt Q01201;P19838 120-401;7-356)
RELB subunit;p52 subunit = molecular target: T2, RELB subunit;p52 subunit (Homo sapiens;Homo sapiens, UniProt Q01201;Q00653 120-401;4-332)
T2 sequence 1: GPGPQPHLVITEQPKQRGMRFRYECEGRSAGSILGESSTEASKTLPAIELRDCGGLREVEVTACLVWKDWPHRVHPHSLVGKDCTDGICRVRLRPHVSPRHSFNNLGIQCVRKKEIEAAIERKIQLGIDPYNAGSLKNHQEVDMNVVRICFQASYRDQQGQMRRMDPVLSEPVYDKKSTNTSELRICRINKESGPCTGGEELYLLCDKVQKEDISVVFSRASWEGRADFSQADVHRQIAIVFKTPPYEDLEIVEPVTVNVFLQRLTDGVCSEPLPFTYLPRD
T2 sequence 2: T1 sequence

[3] = molecular target: C-Rel subunit;p50 subunit (Homo sapiens;Homo sapiens, UniProt Q04864;P19838 1-285;7-356)
[4] = molecular target: T3, C-Rel subunit;p52 subunit (Homo sapiens;Homo sapiens, UniProt Q04864;Q00653 1-285;4-332)
T3 sequence 1: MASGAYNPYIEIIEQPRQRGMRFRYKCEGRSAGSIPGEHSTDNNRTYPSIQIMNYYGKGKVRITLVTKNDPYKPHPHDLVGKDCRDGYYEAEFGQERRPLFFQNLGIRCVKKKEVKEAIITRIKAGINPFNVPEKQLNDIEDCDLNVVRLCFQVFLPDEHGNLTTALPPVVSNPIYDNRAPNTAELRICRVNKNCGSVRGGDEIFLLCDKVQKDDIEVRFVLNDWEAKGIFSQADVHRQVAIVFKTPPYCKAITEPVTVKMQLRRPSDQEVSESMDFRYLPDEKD
T3 sequence 2: T1 sequence

Sequence of RELARELA (p65 homodimer) (Q04206 1-307): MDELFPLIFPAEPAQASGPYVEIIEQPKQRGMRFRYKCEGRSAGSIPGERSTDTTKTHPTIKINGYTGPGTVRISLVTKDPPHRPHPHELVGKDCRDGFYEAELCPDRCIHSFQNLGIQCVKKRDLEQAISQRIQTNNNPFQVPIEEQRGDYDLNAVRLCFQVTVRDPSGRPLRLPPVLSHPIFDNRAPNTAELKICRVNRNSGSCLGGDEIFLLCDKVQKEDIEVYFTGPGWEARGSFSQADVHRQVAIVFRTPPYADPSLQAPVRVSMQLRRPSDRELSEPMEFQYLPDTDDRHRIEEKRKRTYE
Sequence of RELA (p65) subunit of heterodimer;p50 subunit (Q04206 1-307, chain 1 of 2): as the sequence (Q04206 1-307) above
Sequence of RELA (p65) subunit of heterodimer;p50 subunit (P19838 7-356, chain 2 of 2): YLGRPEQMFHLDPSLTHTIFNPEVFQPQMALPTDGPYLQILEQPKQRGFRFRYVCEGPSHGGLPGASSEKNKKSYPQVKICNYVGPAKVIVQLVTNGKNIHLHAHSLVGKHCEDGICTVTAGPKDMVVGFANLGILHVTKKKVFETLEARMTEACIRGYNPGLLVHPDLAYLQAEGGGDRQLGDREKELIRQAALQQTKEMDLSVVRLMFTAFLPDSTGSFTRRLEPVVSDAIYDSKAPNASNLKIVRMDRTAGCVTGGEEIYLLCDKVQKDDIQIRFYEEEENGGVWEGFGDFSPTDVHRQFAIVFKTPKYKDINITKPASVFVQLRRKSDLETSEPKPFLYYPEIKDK
Sequence of p50p50 homodimer (P19838 7-356): as the sequence (P19838 7-356, chain 2 of 2) above

Row | Sequence | binding signal (RELARELA (p65 homodimer)) | binding signal (p50p50 homodimer) | binding signal (p52p52 homodimer) | binding signal [1] | binding signal [2] | binding signal (RELB subunit;p50 subunit) | binding signal (RELB subunit;p52 subunit) | binding signal [3] | binding signal [4]
1 | AGGATACCCCC | 0.417 z-score | 1.14 z-score | 0.992 z-score | 1.34 z-score | 1.29 z-score | 1.01 z-score | 1.54 z-score | 0.882 z-score | 1.24 z-score
2 | AAATGCTTCCC | 0.511 z-score | -0.412 z-score | -0.425 z-score | -0.0858 z-score | -0.314 z-score | -0.27 z-score | -0.535 z-score | 0.16 z-score | -0.384 z-score
3 | AAAATGATCCC | -0.603 z-score | -0.272 z-score | -0.265 z-score | -0.543 z-score | -0.453 z-score | -0.443 z-score | -0.704 z-score | -0.71 z-score | -0.512 z-score
4 | AGGGGATCCCT | 1.82 z-score | 1.11 z-score | 2.11 z-score | 2.32 z-score | 1.95 z-score | 1.58 z-score | 1.57 z-score | 1.42 z-score | 2.29 z-score
5 | GAGTTCTCCCC | 0.519 z-score | 1.01 z-score | 0.732 z-score | 1.01 z-score | 1.01 z-score | 1.23 z-score | 1.07 z-score | 1.15 z-score | 0.673 z-score
6 | CGGATGGCCCT | -1 z-score | -1.09 z-score | -0.625 z-score | -0.472 z-score | -0.684 z-score | -0.367 z-score | -0.331 z-score | -0.715 z-score | -0.706 z-score
7 | AAGGACTCCCC | 0.78 z-score | 0.758 z-score | 0.493 z-score | 0.844 z-score | 0.665 z-score | 0.692 z-score | 0.442 z-score | 0.76 z-score | 0.388 z-score
8 | AAGGATATCCT | -0.125 z-score | -1.04 z-score | -0.548 z-score | -0.853 z-score | -0.906 z-score | -0.945 z-score | -0.859 z-score | -1.41 z-score | -0.843 z-score
9 | CGAAGACTCCC | -0.527 z-score | -0.307 z-score | -0.407 z-score | -0.172 z-score | -0.618 z-score | -0.262 z-score | -0.747 z-score | -0.657 z-score | -0.571 z-score
10 | GGAAACCTCCT | 0.339 z-score | -1.26 z-score | -0.526 z-score | -0.425 z-score | -0.573 z-score | -1.02 z-score | -0.75 z-score | -0.436 z-score | -0.293 z-score
11 | CGGTGTACCCT | -0.287 z-score | -0.0219 z-score | 0.0503 z-score | -0.317 z-score | -0.282 z-score | -0.0463 z-score | -0.155 z-score | -0.172 z-score | -0.317 z-score
12 | CGGTAGCCCCT | 0.0258 z-score | 0.991 z-score | 0.543 z-score | 0.402 z-score | 0.598 z-score | 0.503 z-score | 0.728 z-score | 0.38 z-score | 0.45 z-score
13 | AAGAATCCCCC | 1.26 z-score | 1.57 z-score | 2.41 z-score | 2.44 z-score | 2.16 z-score | 2.64 z-score | 2.41 z-score | 1.79 z-score | 1.99 z-score
14 | GGGTACTCCCC | 1.34 z-score | 0.682 z-score | 3.13 z-score | 1.82 z-score | 2.75 z-score | 1.95 z-score | 1.96 z-score | 1.45 z-score | 2.17 z-score
15 | CAGAGTATCCT | -0.548 z-score | -1.79 z-score | -0.651 z-score | -0.987 z-score | -1 z-score | -1.11 z-score | -0.991 z-score | -1.45 z-score | -1 z-score
16 | GAGAGGTCCCT | 0.699 z-score | 0.517 z-score | 0.431 z-score | 0.364 z-score | 0.0823 z-score | 0.659 z-score | 0.436 z-score | 0.182 z-score | 0.0392 z-score
17 | GAGGTCCCCCT | 0.588 z-score | 1.14 z-score | 0.954 z-score | 1.63 z-score | 1.22 z-score | 1.56 z-score | 1.97 z-score | 1.28 z-score | 1.05 z-score
18 | GAATACTCCCC | 0.403 z-score | 0.933 z-score | 0.502 z-score | 0.707 z-score | 0.752 z-score | 0.8 z-score | 0.628 z-score | 0.806 z-score | 0.479 z-score
19 | GAAGGGACCCC | -0.812 z-score | 0.244 z-score | 0.629 z-score | -0.173 z-score | 0.512 z-score | 0.268 z-score | 0.639 z-score | -0.159 z-score | 0.296 z-score
20 | GAGTGTACCCC | 0.11 z-score | -0.176 z-score | -0.057 z-score | 0.0359 z-score | 0.0373 z-score | 0.15 z-score | 0.337 z-score | 0.0895 z-score | 0.24 z-score
21 | CGGTGGTTCCT | 0.0744 z-score | 0.731 z-score | 1.05 z-score | 0.41 z-score | 0.701 z-score | 0.293 z-score | 0.552 z-score | -0.0201 z-score | 0.719 z-score
22 | AAGGTATTCCT | -0.0185 z-score | -0.222 z-score | -0.0124 z-score | -0.477 z-score | -0.138 z-score | -0.322 z-score | -0.266 z-score | -0.255 z-score | -0.012 z-score
23 | CAAAAGTTCCC | 1.7 z-score | 0.79 z-score | 0.496 z-score | 0.839 z-score | 0.661 z-score | 0.674 z-score | 0.512 z-score | 0.746 z-score | 0.598 z-score
24 | CAGAAGTCCCT | 0.471 z-score | 1.51 z-score | 1.62 z-score | 1.88 z-score | 1.35 z-score | 2.02 z-score | 1.86 z-score | 1.39 z-score | 0.987 z-score
25 | CGAATGTCCCC | 0.531 z-score | 1.1 z-score | 0.861 z-score | 1.09 z-score | 1.07 z-score | 1.07 z-score | 1.17 z-score | 1.01 z-score | 0.868 z-score
26 | AGGGGAGTCCT | 0.691 z-score | 0.962 z-score | 1.64 z-score | 0.872 z-score | 1.1 z-score | 0.907 z-score | 0.881 z-score | 0.64 z-score | 0.78 z-score
27 | AAGAGAGTCCT | 0.889 z-score | -0.892 z-score | -0.435 z-score | -0.32 z-score | -0.676 z-score | -0.818 z-score | -0.673 z-score | -0.59 z-score | -0.442 z-score
28 | AGGGTTGCCCT | -0.236 z-score | -1.22 z-score | -0.523 z-score | -0.681 z-score | -0.727 z-score | -0.807 z-score | -0.774 z-score | -0.341 z-score | -0.29 z-score
29 | GGAATGATCCC | -0.0862 z-score | -0.737 z-score | -0.387 z-score | -0.382 z-score | -0.396 z-score | -0.763 z-score | -0.764 z-score | -0.432 z-score | -0.264 z-score
30 | CAGAACTTCCC | 1.94 z-score | 0.457 z-score | 0.196 z-score | 0.921 z-score | 0.329 z-score | 0.182 z-score | 0.0935 z-score | 0.664 z-score | 0.413 z-score
